Results: PubChem BioAssay

assay: Primary imaging screen for DUSP6 inhibitors that restore phospho-Erk in transfected HeLa cells, chemical complementation (AID 609); conditions: HeLa MKP-3 transfected, phospho-Erk imaging KS statistic; measured here: nuclear pErk red intensity z-score; at 10 µM; stronger effect = higher value; cells stimulated with TPA for 15 min

Compared with `Cc1cc(NC(CC(C)C)C(=O)O)nc(Cc2ccccc2)n1` (stereo not given), `CCOC(=O)CC(=O)CSc1nnc2sc3ccccc3n12` is lower in z-score: 0.665 for the first, -0.0836 for the second.

Compared with `CSc1nc2[nH]c3c(c2c2nnnn12)CCCC3`, `Cc1nn2cnc3sc4c(c3c2nc1=O)CCCC4` is lower in z-score: -0.282 for the first, -1.01 for the second.

First: CCOc1ccc(N2C(=O)CC(N)C2=O)cc1 (stereo not given)
Second: Cc1cc(=O)oc2ccc(OCC(=O)N3CCc4ccccc43)cc12
The z-score of the first is lower: 0.161 for the first, 1.57 for the second.

Compared with `Nc1c(C(=O)NCc2ccco2)sc2nc(N3CCOCC3)c3c(c12)CCCC3`, `CCc1nc(N2CCOCC2)c(C#N)c2c1CCCC2` is lower in z-score: 1.35 for the first, -0.389 for the second.

Compared with `CC(NC(=O)Nc1ccc(O)cc1)(C(F)(F)F)C(F)(F)F`, `Cc1ccc(NC(=O)Cn2nc(C)c3ccccc3c2=O)cc1` is higher in z-score: 0.803 for the first, 1.91 for the second.

Compared with `Cc1cccc(-c2nnc3n2N=C(c2ccccc2)CS3)c1`, `Cn1c(N)c(C#N)c(C#N)c1-c1ccccc1` is lower in z-score: 1.32 for the first, 0.762 for the second.

Compared with `N#Cc1nc(COc2ccccc2)oc1N1CCCC1`, `C=CCOc1ccc(/C(O)=C2/C(=O)C(=O)N(CCCN3CCOCC3)C2c2ccccc2)cc1` (stereo not given) is lower in z-score: 0.969 for the first, 0.377 for the second.

First: COCCn1c(SCc2c(F)cccc2Cl)nc2c1c(=O)[nH]c(=O)n2C
Second: Cn1c(=O)[nH]c(=O)c2c1nc(Br)n2CCSc1nnnn1-c1ccccc1
The z-score of the first is lower: -0.397 for the first, 1.24 for the second.

Going from `CCc1nc(NC2CCCCC2)c(C#N)c2c1COC(C)(C)C2` to `CCC(C)Nc1nc(OC)nc(N(C)C#N)n1` (stereo not given), the z-score rises from -0.579 to 0.135.

Going from `COC(=O)c1ccc(C2/C(=C(\O)c3ccc4c(c3)OCCO4)C(=O)C(=O)N2CCCN(C)C)cc1` (stereo not given) to `O=C(c1ccccc1)n1c(=S)nc2ccccn21`, the z-score rises from 0.407 to 0.415.
